The results in this text go back to PubChem BioAssay (NCATS).

Inconclusive results are not listed. The source made the active and inactive calls. Unless noted, calls follow the shape of the dose curve; as a rule, active = well fitted curve in the direction sought with a large enough effect; inconclusive = small, poorly fitted or top-dose-only effect, or another doubt; inactive = no such curve, though single readings can be large; an effect the other way counts as inactive or inconclusive.

Assay [1] concerns the target DNA polymerase III PolC-type (Bacillus subtilis (strain 168)) (UniProt P13267). In words: qHTS Validation Assay for the Inhibitors of DNA Replication in Gram-Positive Bacteria (AID 485295).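 Also: PicoGreen fluorescence of double-stranded DNA made on primed circular M13 template.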 Summed up:
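Reconstituted B. subtilis holoenzyme (Pol III, beta clamp, SSB, primase) was preincubated with compound at room temperature, then given single-stranded circular M13Gori plus dNTPs and NTPs. EDTA-containing PicoGreen stopped the reaction, and dsDNA product was read by fluorescence.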
In general terms: In qHTS, concentration-response curves come from the screen itself.

Assay [2] deals with Tumor susceptibility gene 101 protein (Homo sapiens) (UniProt Q99816). The assay can be described thus: qHTS Validation Assay for Iinhibitors of HIV-1 Budding by Blocking the Interaction of PTAP/TSG101 (AID 485342; calls by dose curve). Summed up:
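Tsg101 binding domain (10 uM final) in pH 7.5 HEPES/NaCl/Tween 20/EDTA/TCEP buffer was mixed with pin-transferred compounds, then FITC-labeled PTAP peptide (50 nM final) was added; after 20 min at r.t., fluorescence polarization was read.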

The nature of assay [3]: qHTS Validation Assay to Find Inhibitors of Chronic Active B-Cell Receptor Signaling (AID 485345; active = well fitted curve in the direction sought with a large enough effect in the main read-out, with a control signal flat, not every such curve was filed as active). In a few lines:
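TMD8 ABC-DLBCL cells with dox-inducible green luciferase–IκBα fusion and red native luciferase; compounds 46 uM–3 nM, 4 h at 37C with doxycycline in 0.5% FBS IMDM. Green/red ratio normalized to basal and 10 uM MG-132.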

The nature of assay [4]: Quantitative high throughput screen for delayed death inhibitors of the malarial parasite plastid, 48 hour incubation (AID 488752). Also: nearly all actives have a fitted effect of over 65% in size. Summed up:
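One-generation (48 h) growth assay: a decrease in luciferase signal from an integrated reporter in P. falciparum-infected red cells (0.1% parasitemia, 2% hematocrit) after compound exposure at 37 C indicates parasite inhibition.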

Assay [5] addresses Thioredoxin reductase 1, cytoplasmic (Rattus norvegicus) (UniProt O89049). In words: qHTS Assay for Substrates of Mammalian Selenoprotein Thioredoxin Reductase 1 (TrxR1) (AID 488772).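 Also: a drop in NADPH fluorescence below the no-compound background marks a TrxR1 substrate.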 In a few lines: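 In this dual-purpose format, potential substrates are identified from the first fluorescence read after selenite addition, not from the 8-minute delta. Rat enzyme is preincubated with NADPH and then with compound at ~22 deg C.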

Assay [6] shares this target. In words: qHTS Assay for Inhibitors of Mammalian Selenoprotein Thioredoxin Reductase 1 (TrxR1) (AID 488773).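 Also: drop in NADPH fluorescence over an 8 min run after selenite addition; nearly all actives have a fitted effect of over 40% in size.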 The note with it: Potency: inhibition. Summed up: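 Inhibition is scored from the loss of NADPH fluorescence between first and last reads of an 8-min kinetic run. Selenite (400 uM) was the substrate, added after 15 min compound preincubation at room temperature.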

For assay [7], the target named is Flap endonuclease 1 (Homo sapiens) (UniProt P39748). In words: qHTS Validation Assay for the Inhibitors of Human Flap endonuclease 1 (FEN1) (AID 488816). Summed up: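 Steps: add FEN1 (10 nM reagent) or buffer only; pin compounds; hold 15 min at room temperature; start with substrate, 50 nM final; read at 0 and 15 min; correct, normalize and fit a four-parameter Hill curve.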

Assay [8] deals with M-phase phosphoprotein 8 (Homo sapiens) (UniProt Q99549). The assay can be described thus: qHTS Validation Assay for Inhibitors for MPP8 Chromodomain Interactions with Methylated Histone Tails (AID 488949).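 Also: AlphaScreen signal from MPP8 chromodomain bound to biotinylated H3K9me3 peptide; top concentration of the series differs between compounds; nearly all actives have a fitted effect of over 55% in size.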 In a few lines:
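MPP8 (50 nM) was preincubated with biotinylated H3(1-18)K9me3 peptide (50 nM) in PBS pH 7.4, 0.01% Tween-20 for 30 min at room temperature, then with compounds for 30 min; binding was detected by AlphaScreen.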

In assay [9] the target is Chromobox protein homolog 1 (Homo sapiens) (UniProt P83916). In words: qHTS Validation Assay for Inhibitors of HP1-beta Chromodomain Interactions with Methylated Histone Tails (AID 488953). Also: nearly all actives have a fitted effect of over 50% in size. Also: potency is read from the fitted curve at half-maximal effect. In a few lines:
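AlphaScreen proximity signal from streptavidin donor and nickel chelate acceptor beads (final 10 ug/mL) after 30 min dark incubation. Compounds had 30 min at room temperature with preformed complex of 50 nM HP1-beta and 50 nM b-H3(1-18)K9me3 in PBS pH 7.4 with 0.01% Tween-20.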

Assay [10] addresses Methanococcus maripaludis chaperonin (MmCpn) (UniProt Q6LX38). In words: High-Throughput Screening for Modulators of Cytosolic Chaperonin Activity: MmCpn Primary Screen (AID 488978).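 Also: 50 nM MmCpn enzyme hydrolysing 30 µM ATP at 37 °C.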 Summed up: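 MmCpn (50 nM final) was preincubated with compound 5 min at RT, then 30 uM ATP (final) was added and the reaction ran 10 min at 37C. ADP produced was detected by Transcreener HTRF (ex 320 nm; em 590/665 nm).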

Assay [11] addresses Transient receptor potential cation channel subfamily V member 1 (Homo sapiens) (UniProt Q8NER1). The assay can be described thus: HTS Assay for Compounds that Act as Enhancers of the Vanilloid Receptor 1 (AID 488979). Summed up:
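TRPV1-expressing cells loaded with Fluo-8 calcium dye; compounds added and calcium influx read kinetically for 3 min (agonist phase), then capsaicin at EC20 added and read 2 min more for enhancement. Fluorescence ex 480/em 520 nm.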

Assay [12] has as its target Thyrotropin receptor (Homo sapiens) (UniProt P16473). The assay can be described thus: qHTS Assay for Antagonists of the Thyroid Stimulating Hormone Receptor (AID 488980). In a few lines: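 HEK293 cells transfected with human TSHR, suspended in HEPES-buffered HBSS with 70 uM RO 20-1724, were treated with compounds plus TSH at EC80 (4 nM final). cAMP was measured by competitive HTRF (cryptate anti-cAMP antibody, cAMP-d2 acceptor).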

Assay [13] addresses D(1A) dopamine receptor (Homo sapiens) (UniProt P21728). In words: HTS Assay for Allosteric Agonists of the Human D1 Dopamine Receptor: Primary Screen for Agonists (AID 488981). In a few lines: (§1)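 Tetracycline-induced HEK293 T-REx cells force-coupled to calcium signalling were incubated overnight at 30 C and dye-loaded at room temperature. Calcium flux over 180 s after compound addition flagged agonists; a further 180 s read after EC20 dopamine flagged potentiators.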

The target is the same in assay [14]. In words: HTS Assay for Allosteric Agonists of the Human D1 Dopamine Receptor: Primary Screen for Potentiators (AID 488982). Summed up: as §1
Assay [15] has the same target. In words: HTS Assay for Allosteric Agonists of the Human D1 Dopamine Receptor: Primary Screen for Antagonists (AID 488983).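 Also: calcium flux response to an EC80 dopamine challenge measured with no-wash dye; nearly all actives have a fitted effect of over 65% in size.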 Summed up: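 Calcium-flux read-out in inducible HEK293 T-REx cells expressing D1, dye-loaded 30–90 min at room temperature. Kinetic reads: 180 s after compound (agonist phase), then 180 s after an EC80 dopamine challenge.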
Assay [16] concerns the target ATP-dependent 6-phosphofructokinase (Trypanosoma brucei brucei) (UniProt O15648). In words: qHTS Validation Assay to Find Inhibitors of T. brucei phosphofructokinase (AID 485368). The note with it: T. brucei PFK enzyme assay, qHTS 7-point titration; at 57.5 µM (top of the series). Summed up: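 qHTS format, up to 57 uM. PFK 1.25 nM; F6P 0.5 mM; ATP 0.1 mM; 5 mM MgCl2, 0.01% Tween20, 0.1% BSA; 0.1 M TEA pH 8.0; 45 min RT; ADP-Glo readout; no-enzyme control = full inhibition.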

The target is the same in assay [17]. The assay can be described thus: qHTS Assay to Find Inhibitors of T. brucei phosphofructokinase: hit validation (AID 492961).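 Also: luminescence reports ADP formed as PFK phosphorylates fructose-6-phosphate with ATP.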 In a few lines: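 PFK 1.25 nM, F6P 0.5 mM, ATP 0.1 mM, MgCl2 5 mM, 0.1 M TEA pH 8.0, Tween20 0.01%, BSA 0.1%; 45 min RT. ADP-Glo two-step detection, luminescence. qHTS titration; curve fitting with curve-class categorization.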

Chain of M-phase phosphoprotein 8 (Homo sapiens) (Q99549 whole entry, looked up): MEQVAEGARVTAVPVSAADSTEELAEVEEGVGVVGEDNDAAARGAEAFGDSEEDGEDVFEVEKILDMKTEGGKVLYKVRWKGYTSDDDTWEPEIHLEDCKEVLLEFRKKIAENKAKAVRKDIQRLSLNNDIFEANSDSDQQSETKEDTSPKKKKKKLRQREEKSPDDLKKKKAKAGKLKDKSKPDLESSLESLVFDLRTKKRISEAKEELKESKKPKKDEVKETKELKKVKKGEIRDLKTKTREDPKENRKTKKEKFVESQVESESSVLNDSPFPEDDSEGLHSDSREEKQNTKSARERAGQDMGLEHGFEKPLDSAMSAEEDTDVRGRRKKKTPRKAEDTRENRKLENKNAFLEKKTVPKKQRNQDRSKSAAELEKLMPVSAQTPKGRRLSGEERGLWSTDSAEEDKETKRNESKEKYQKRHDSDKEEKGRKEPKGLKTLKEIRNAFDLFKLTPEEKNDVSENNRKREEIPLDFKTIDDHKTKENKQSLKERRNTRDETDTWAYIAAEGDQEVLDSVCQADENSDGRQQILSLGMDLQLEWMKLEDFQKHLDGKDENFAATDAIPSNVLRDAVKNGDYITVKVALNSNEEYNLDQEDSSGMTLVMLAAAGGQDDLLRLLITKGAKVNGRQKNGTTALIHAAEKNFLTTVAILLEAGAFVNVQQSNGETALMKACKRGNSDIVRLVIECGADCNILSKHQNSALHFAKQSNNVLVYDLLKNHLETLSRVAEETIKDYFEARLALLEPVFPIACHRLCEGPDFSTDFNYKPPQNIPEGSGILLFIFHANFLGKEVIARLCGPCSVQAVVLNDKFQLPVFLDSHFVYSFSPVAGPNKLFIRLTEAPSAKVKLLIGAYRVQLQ
Chain of Transient receptor potential cation channel subfamily V member 1 (Homo sapiens) (Q8NER1 whole entry, looked up): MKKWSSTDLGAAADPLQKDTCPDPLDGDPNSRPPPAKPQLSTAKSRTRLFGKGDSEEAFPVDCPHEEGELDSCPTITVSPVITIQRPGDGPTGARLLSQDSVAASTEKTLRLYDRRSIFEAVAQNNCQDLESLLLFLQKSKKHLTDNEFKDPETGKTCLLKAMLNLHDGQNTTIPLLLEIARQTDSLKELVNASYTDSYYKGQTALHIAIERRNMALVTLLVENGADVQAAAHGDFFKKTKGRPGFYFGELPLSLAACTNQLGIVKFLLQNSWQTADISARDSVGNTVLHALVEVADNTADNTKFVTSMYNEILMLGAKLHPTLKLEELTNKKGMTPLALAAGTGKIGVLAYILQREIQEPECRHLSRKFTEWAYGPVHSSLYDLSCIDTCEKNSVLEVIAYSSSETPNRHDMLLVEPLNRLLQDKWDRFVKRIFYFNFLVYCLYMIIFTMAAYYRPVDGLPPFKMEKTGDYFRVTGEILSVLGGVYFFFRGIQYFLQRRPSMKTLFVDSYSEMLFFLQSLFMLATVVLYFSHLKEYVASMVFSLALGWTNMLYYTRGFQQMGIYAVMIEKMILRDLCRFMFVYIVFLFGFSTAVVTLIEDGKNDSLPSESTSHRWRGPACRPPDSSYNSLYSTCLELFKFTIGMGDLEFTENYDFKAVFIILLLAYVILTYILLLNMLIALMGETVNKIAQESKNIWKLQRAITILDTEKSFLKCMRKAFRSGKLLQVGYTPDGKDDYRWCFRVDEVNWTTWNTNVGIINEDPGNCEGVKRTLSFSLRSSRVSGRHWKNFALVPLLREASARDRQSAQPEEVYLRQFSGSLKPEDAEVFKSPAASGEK
Chain of Chromobox protein homolog 1 (Homo sapiens) (P83916 whole entry, looked up): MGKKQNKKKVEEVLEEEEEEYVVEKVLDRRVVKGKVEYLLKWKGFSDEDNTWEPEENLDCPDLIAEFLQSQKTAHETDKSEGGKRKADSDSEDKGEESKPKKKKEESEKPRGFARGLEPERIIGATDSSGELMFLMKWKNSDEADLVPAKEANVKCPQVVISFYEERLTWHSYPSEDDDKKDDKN
Chain of Tumor susceptibility gene 101 protein (Homo sapiens) (Q99816 whole entry, looked up, the tested form may be a part): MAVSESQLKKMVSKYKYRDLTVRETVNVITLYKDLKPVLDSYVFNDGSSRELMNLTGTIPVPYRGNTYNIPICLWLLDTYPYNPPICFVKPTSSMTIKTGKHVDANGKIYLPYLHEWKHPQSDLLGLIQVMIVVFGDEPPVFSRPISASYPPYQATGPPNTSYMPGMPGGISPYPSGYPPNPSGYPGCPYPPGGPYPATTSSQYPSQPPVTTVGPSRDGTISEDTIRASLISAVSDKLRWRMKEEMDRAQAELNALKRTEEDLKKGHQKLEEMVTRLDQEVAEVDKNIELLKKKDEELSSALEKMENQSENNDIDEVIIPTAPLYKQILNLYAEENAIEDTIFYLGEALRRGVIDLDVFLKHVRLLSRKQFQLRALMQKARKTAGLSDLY
Chain of Methanococcus maripaludis chaperonin (MmCpn) (Q6LX38 1-543): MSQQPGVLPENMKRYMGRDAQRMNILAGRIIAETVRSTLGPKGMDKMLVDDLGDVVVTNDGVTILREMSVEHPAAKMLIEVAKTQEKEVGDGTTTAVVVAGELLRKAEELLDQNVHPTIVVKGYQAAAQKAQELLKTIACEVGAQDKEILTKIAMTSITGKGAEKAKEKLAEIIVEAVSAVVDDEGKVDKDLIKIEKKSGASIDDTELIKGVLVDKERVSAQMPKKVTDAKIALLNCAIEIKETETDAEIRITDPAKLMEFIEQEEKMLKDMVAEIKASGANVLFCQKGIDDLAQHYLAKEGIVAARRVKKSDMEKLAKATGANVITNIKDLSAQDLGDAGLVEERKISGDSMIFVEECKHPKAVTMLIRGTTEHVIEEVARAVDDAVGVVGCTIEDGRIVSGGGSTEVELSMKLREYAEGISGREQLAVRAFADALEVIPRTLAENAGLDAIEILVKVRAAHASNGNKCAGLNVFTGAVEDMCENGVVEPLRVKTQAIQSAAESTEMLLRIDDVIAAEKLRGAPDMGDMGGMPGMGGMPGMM
Chain of Thioredoxin reductase 1, cytoplasmic (Rattus norvegicus) (O89049 whole entry, looked up): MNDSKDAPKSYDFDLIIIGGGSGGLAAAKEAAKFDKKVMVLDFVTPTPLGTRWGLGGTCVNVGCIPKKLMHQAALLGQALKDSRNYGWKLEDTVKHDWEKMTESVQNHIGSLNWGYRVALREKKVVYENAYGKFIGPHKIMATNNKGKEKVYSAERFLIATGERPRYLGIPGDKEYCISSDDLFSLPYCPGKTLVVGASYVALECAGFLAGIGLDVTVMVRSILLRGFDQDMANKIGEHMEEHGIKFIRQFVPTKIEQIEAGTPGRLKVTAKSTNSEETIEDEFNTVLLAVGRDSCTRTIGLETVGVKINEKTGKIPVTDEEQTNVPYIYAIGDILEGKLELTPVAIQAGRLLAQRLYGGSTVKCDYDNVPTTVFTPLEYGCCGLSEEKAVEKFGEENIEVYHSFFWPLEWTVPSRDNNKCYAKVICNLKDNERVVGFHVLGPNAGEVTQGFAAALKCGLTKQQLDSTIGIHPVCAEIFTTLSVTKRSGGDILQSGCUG
Chain of ATP-dependent 6-phosphofructokinase (Trypanosoma brucei brucei) (O15648 whole entry, looked up): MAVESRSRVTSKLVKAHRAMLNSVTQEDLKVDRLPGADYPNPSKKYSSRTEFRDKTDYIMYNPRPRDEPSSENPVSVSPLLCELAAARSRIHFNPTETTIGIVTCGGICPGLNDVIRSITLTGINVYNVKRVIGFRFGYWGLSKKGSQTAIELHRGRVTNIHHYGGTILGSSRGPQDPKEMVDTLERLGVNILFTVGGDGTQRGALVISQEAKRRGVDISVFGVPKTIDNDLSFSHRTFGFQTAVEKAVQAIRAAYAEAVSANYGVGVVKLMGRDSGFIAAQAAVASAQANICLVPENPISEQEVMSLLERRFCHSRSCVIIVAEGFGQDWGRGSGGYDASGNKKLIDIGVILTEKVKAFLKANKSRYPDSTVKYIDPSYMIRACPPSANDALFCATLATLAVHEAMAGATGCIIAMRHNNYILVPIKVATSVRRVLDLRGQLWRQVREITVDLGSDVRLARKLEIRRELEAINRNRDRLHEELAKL
Chain of D(1A) dopamine receptor (Homo sapiens) (P21728 whole entry, looked up): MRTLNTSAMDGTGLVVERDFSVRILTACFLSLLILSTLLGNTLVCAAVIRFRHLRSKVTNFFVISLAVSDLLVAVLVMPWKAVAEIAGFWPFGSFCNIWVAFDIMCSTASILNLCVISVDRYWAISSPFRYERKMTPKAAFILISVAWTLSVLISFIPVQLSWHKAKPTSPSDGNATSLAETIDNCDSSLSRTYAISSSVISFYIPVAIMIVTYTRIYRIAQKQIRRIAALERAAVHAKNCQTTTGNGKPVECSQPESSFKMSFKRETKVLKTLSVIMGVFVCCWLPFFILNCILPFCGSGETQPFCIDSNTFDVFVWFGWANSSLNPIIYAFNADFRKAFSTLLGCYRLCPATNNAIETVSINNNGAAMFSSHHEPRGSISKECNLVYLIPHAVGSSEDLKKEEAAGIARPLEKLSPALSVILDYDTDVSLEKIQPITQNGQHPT
Chain of Thyrotropin receptor (Homo sapiens) (P16473 whole entry, looked up): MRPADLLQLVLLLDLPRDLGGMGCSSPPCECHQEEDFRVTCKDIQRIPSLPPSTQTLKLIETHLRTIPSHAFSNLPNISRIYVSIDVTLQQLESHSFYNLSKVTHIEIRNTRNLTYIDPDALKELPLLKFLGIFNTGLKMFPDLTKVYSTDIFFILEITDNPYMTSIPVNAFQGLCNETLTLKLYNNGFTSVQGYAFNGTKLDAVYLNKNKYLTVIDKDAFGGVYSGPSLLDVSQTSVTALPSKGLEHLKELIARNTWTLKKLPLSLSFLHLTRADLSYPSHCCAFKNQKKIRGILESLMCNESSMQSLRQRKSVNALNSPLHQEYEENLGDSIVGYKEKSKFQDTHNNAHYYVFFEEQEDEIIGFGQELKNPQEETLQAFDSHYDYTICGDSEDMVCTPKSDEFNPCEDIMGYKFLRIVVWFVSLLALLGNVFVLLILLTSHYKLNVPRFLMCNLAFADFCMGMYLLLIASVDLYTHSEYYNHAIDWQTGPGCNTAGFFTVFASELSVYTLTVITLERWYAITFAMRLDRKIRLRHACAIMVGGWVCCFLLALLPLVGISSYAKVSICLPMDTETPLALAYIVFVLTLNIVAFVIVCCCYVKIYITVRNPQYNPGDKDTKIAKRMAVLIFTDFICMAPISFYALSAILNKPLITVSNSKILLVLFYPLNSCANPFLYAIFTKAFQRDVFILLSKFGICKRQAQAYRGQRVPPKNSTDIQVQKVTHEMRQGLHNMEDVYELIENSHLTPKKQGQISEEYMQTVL

Regarding `C[C@]12N[C@H](Cc3ccccc31)c1ccccc12`, the Potency result in assay [1], in assay [4], in assay [6], in [7], in [8] and in [13] was “inactive” each time. The Potency result in [15] was “inactive”. Further, the outcome in [2], in assay [3], in [5], in assay [10], in [11] and in [12] was inactive. For the same molecule, the result in [14] was inactive. For the same molecule, the Potency in [9] was 7.5 nM (active).
With `CCCCc1ccc(C(=O)O)nc1`, the Potency result in assay [1], in assay [4], in assay [6], in assay [8], in [9] and in [13] was “inactive” throughout. In [15], the Potency result was “inactive”. In addition, the molecule was classed as inactive in [2], in assay [3], in assay [16], in assay [5], in [10] and in assay [11]. In addition, the molecule was classed as inactive in assay [12] and in [14].
For the molecule `CNCCc1c[nH]c2ccc(O)cc12`, the Potency entry in [1], in [4], in assay [6], in assay [8], in assay [13] and in assay [15] was “inactive” in each case. The call in assay [2], in [3], in assay [16], in assay [5], in assay [10] and in assay [11] was inactive. The result in assay [12] and in [14] was inactive.
As for `O=C(O)Cc1cnc[nH]1`, the Potency result in [1], in assay [4], in assay [6], in [7], in [8] and in [13] was “inactive” throughout. Moreover, in assay [15], the Potency result was “inactive”. Also, the molecule was called inactive in assay [2], in assay [3], in assay [16], in [5], in assay [10] and in [11]. Moreover, the result in assay [12] and in assay [14] was inactive.
Regarding `CC1=NN=C(c2ccc(N)cc2)c2cc3c(cc2C1)OCO3`, the Potency entry in [1], in [4], in assay [6], in assay [8], in [9] and in [13] was “inactive” in each case. Further, the Potency entry in assay [15] was “inactive”. Further, the outcome in assay [2], in [3], in assay [5], in assay [10], in [11] and in assay [12] was inactive. For the same molecule, in [14], the result was inactive.
On to `COc1cc(C(O)CN)ccc1O` (stereo not drawn), for which the Potency result in assay [1], in [4], in assay [6], in assay [8], in [9] and in assay [13] was “inactive” each time. The Potency entry in [15] was “inactive”. For the same molecule, the result in assay [2], in [3], in assay [16], in assay [5], in [10] and in assay [11] was inactive. For the same molecule, the call in assay [12] and in [14] was inactive.
Consider `CCCN1CCC[C@H](c2cccc(O)c2)C1`, for which the Potency result in [1], in assay [4], in [6], in [8], in assay [9] and in assay [13] was “inactive” throughout. Moreover, the Potency result in [15] and in assay [17] was “inactive” in each case. Further, the molecule was called inactive in assay [2], in assay [3], in [16], in assay [5], in [11] and in [12]. Further, the result in assay [14] was inactive.
